Screens from PubChem BioAssay.
USP8 block: inhibitors of human USP8 deubiquitinase; actives 4.2% (n = 47,000); purified USP8, Ub-rhodamine cleavage fluorescence, 30 min; P40818; inhibition, % at 20 µM; AID 1645853
USP17 block: human USP17-like deubiquitinase inhibition; A8MUK1; purified USP17, Ub-rhodamine cleavage fluorescence, 3 h; inhibition, % at 50 µM; actives 6.5% (n = 47,000); AID 1645855
Target sequence (A8MUK1 whole entry, looked up): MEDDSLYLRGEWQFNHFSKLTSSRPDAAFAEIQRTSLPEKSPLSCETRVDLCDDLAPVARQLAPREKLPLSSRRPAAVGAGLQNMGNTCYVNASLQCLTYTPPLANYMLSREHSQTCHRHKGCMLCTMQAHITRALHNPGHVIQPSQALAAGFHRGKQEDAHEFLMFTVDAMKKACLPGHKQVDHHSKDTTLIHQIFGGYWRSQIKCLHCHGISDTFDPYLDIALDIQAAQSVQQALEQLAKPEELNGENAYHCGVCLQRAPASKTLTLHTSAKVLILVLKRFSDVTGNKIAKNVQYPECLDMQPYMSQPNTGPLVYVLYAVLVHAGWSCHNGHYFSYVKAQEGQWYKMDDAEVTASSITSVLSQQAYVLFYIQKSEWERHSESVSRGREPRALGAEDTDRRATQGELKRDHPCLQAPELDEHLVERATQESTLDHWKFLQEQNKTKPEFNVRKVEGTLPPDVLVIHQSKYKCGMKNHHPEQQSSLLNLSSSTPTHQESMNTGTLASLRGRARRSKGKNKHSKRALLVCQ
USP30 inh: human USP30 deubiquitinase inhibition. purified USP30, Ub-rhodamine cleavage fluorescence. inhibition, % at 25 µM. actives 5.3% (n = 47,000). AID 1645860
Large screens that a line does not name were inactive. Most compounds without a hit are left out; they make up all but 12% or so of the library. No stated cut-off is given here; in the data, active means inhibition above about 30%; inactive means the rest.

O=c1ccc(-c2noc(-c3n[nH]c4ccccc34)n2)c[nH]1	USP8 block 56
CN1C[C@H]2CCN(C(=O)c3ccncc3)CC[C@H]2S1(=O)=O	none
Cc1noc(-c2cc(=O)n(CC(=O)Nc3cc(F)cc(F)c3)c3ccccc23)n1	none
CCC(=O)N1CCN(c2ccnc3cc(Cl)ccc23)CC1	none
N#Cc1cc([N+](=O)[O-])ccc1NC(=O)COC(=O)CCCc1c[nH]c2ccccc12	none
COCCn1cc(NC(=O)N2CCN(c3ccccc3F)CC2)c2ccccc21	USP8 block 54
O=S(=O)(NC1CCc2ccccc21)c1ccc(-n2cnnn2)cc1 (configuration not stated)	USP30 inh 39
CNC(=O)[C@@H]1C[C@@H]2CN(CC(C)C)CCN2[C@@]12C(=O)Nc1ccccc12	none
O=C(Cn1cnc(NC(=O)c2ccc(F)cc2)n1)Nc1ccccc1	none
Fc1ccc(-c2noc(-c3nnc(NCc4cccnc4)c4ccccc34)n2)cc1	USP17 block 75
Cc1cc(C)cc(-n2ccnc(SCC(=O)Nc3cccc(Cl)c3)c2=O)c1	USP17 block 34, USP30 inh 54
Cc1cccc(Nc2cc(C3CCN(C(=O)c4cnc[nH]4)CC3)ccn2)n1	none
O=C(Oc1ccc(-c2nccc(-c3cccs3)n2)cc1)c1ccccc1	none
COc1ccccc1N1CCN(CC2C(=O)O[C@@H]3CC4=CCC[C@H](C)[C@@]4(C)[C@@H](O)[C@H]23)CC1 (some centres not stated)	none
Cc1cc(N2CCOCC2)nc2ccc(NC(=O)CCC(=O)Nc3ccc(F)cc3)cc12	USP17 block 60, USP30 inh 39
Cc1nc(-c2cccc(NC(=O)c3cccc(F)c3)c2)cs1	none
Cc1cc(=O)[nH]c(Nc2cccc(Cl)c2)n1	none (no result: USP30 inh)
COc1ccc(C(=O)CN2C(=O)N(c3cccc(C)c3)S(=O)(=O)c3ccccc32)cc1	none
CNC(=O)c1c2n(c3ncccc13)CCN(C(=O)c1ccc(O)cc1)C2	none
COc1ccccc1CN1C(=O)c2nc3ccccc3n2CC1(C)C(=O)NC1CCCC1 (configuration not stated)	USP30 inh 30
CCC(CC)C(=O)c1c[nH]c(C(=O)NCc2cccs2)c1	USP30 inh 38
O=C(NCCCS(=O)(=O)N1CCN(c2ccc(F)cc2)CC1)c1cccc(F)c1	none
O=C(CSc1nc(C(F)(F)F)cc(=O)[nH]1)NCc1ccccc1	none
COc1ccc(-c2nc3[nH]c(=O)cc(NC(=O)Cc4ccccc4)n3n2)cc1	USP8 block 60
Cn1c(=O)c2c(C(=O)Nc3ccc(Cl)cc3)cc(=O)n(C)c2n(C)c1=O	none
Clc1ccc(-c2nc3ccccn3c2CN2CCN(c3ccc(Cl)c(Cl)c3)CC2)cc1	none
O=C(CO)N1C[C@H](Oc2ccccn2)[C@H]2C[C@@H]1Cc1c2[nH]c2ccccc12	none
CC(=O)Nc1cc2cc(-n3cccc3)ccc2oc1=O	USP17 block 59.1
O=C(NC1CC1)c1nc(Cn2c(C(F)F)nc3ccccc32)no1	none
CCOc1ccc(-c2cnc(NCc3cccc(C)c3)n2C)cc1	USP8 block 53
Cc1ccc2c(C(=O)CN3CCN(Cc4ccccc4)CC3)c(C)[nH]c2c1	none
Cc1cc(=O)n(CC(=O)NCc2ccc(F)cc2)c(-c2ccccc2)n1	USP30 inh 39
CC1=C(C(N)=O)C(c2ccc3c(c2)OCO3)n2ncnc2N1 (configuration not stated)	none
COc1cccc(C(=O)Nc2nc(-c3ccc4c(c3)NC(=O)C(C)O4)c(C)s2)c1 (configuration not stated)	none
Cc1ccc(Nc2cc(C)nc3nc(-c4cccnc4)nn23)cc1	none
O=C(Cc1ccc(Cl)cc1)NCc1csc(-c2ccccc2)n1	none
COCc1cc(=O)n2c(n1)N(Cc1ccccc1F)CC2	none
CCCNc1nc(SC)nc2c1cnn2CCNC(=O)c1ccc(OC)cc1OC	none
Clc1ccc2c(NCc3cccs3)ncnc2c1	none
COc1ccccc1NC(=O)CSc1nc(=O)n2ccccc2n1	none
O=C(NCCc1ccccc1)c1nnn(Cc2cccc(Cl)c2)c1-n1cccc1	none
CC1CCN(C(=O)Nc2cccc(C#N)c2)Cc2nc3ccccc3n21 (configuration not stated)	none
Cc1nc(-c2cccc(S(=O)(=O)NC3CCCc4ccccc43)c2)no1 (configuration not stated)	USP8 block 47
O=C(Nc1cnn(-c2ncncc2N2CCCCC2)c1)C1CCCCC1	none
O=C(COc1ccc(C(=O)Nc2ccc(F)cc2)cc1)Nc1ccc(Cl)cc1	none (no result: USP17 block)
COc1ccc(C2c3[nH]c4ccccc4c3C[C@@H]3C(=O)N(C4CCN(Cc5ccccc5)CC4)CC(=O)N23)c(OC)c1 (some centres not stated)	none
Cc1cccc(NC(=O)N2CCC(CC(=O)N3CCCCC3)CC2)c1	none
COc1ccccc1NS(=O)(=O)c1c[nH]c2ccc([N+](=O)[O-])cc12	none
Cc1nnc(-c2nnc(NCc3ccccc3)c3ccccc23)o1	none
Cc1nc2c(c(=O)[nH]1)C(c1ccc(OCc3ccccc3C)cc1)CC(=O)N2 (configuration not stated)	none
CCn1cc(CNC(=O)c2ccc(C)s2)cn1	none
CCCCn1cc(NC(=O)C2=CC(c3ccc(OC)cc3)=NS(=O)(=O)N2C)cn1	none
CN1CCCc2cc(C(CNC(=O)c3ccccc3F)N3CCOCC3)ccc21 (configuration not stated)	none
Cc1ccc(S(=O)(=O)Nc2nc(-c3ccc4c(c3)NC(=O)C(C)O4)c(C)s2)cc1 (configuration not stated)	USP8 block 50 (no result: USP17 block)
CCOc1ccc(NS(=O)(=O)c2c[nH]c3ccc([N+](=O)[O-])cc23)cc1	USP17 block 53, USP30 inh 63
COc1ccc(S(=O)(=O)Nc2ccc3c(c2)CCCN3S(C)(=O)=O)cc1	none
Cc1[nH]c2ccccc2c1CCNC(=O)c1cc2cc(Cl)ccc2oc1=O	USP8 block 56.0
O=C(Nc1nc(-c2ccccc2)ns1)c1ccc2ncsc2c1	USP17 block 41
Cc1c(OCC(=O)NCc2ccccc2Cl)ccc2c3c(c(=O)oc12)CCC3	USP8 block 52
CCc1ccc(CN2CCC3(CC2)CN(c2cncnc2)C(=O)CO3)o1	none
CC(=O)N1CCc2cc(CNC(=O)Nc3cc(C)ccc3C)ccc21	USP17 block 43.2, USP30 inh 66.6
O=C(c1ccncn1)N1CCCC(c2ncc(Cc3cccc(Cl)c3)o2)C1 (configuration not stated)	none
Fc1ccc(Cn2cc(-c3noc(-c4ccco4)n3)nn2)cc1	none
CCN1CCc2c(OCC(=O)Nc3cc(C(F)(F)F)ccc3Cl)cccc2C1=O	USP17 block 74, USP30 inh 98
O=C1CCCC[C@]2(CN(C(=O)Cn3nnc4ccccc43)C[C@H]2c2ccccc2F)N1	none
COC(=O)c1cc2c(ccn2C)n1CC(=O)N1CCN(c2ccc(F)cc2)CC1	none
O=C(NC1CC(=O)N(Cc2ccccc2)C1)c1n[nH]c2c1CCCC2 (configuration not stated)	none
O=C(Cc1ccccc1)Nc1nc(-c2ccccc2)ns1	USP30 inh 37
COc1ccc(OC)c(S(=O)(=O)Nc2cccc(-c3nnc(-c4ccccc4)o3)c2)c1	none
Cc1ccc(CNC(=O)C2CCCN(c3nc4ncccc4n4cccc34)C2)cc1 (configuration not stated)	none
Cc1noc(C)c1C1CCCN1C(=O)Nc1cccc(Cl)c1 (configuration not stated)	none
